Measurements reported in PubChem BioAssay (NCI).
The panel holds about 83,000 compounds, 20% with a hit somewhere; the sample as a whole holds those more often.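 The test compound was applied at a single concentration to cells in 96-well plates for 48 hours, and percent growth was recorded.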 Values without a mark were called inactive. Activity calls are given as the source filed them.

test system: HOP-62 NSCLC; assay: NCI-60 one-dose screen, 48 h (100 = growth as untreated, 0 = no growth, -100 = all killed); settings: 10 µM unless noted
Procedure: Growth inhibition of the HOP-62 human Non-Small Cell Lung tumor cell line is measured as a screen for anti-cancer activity. Cells are grown in 96 well plates and exposed to the test compound for 48 hours. Compounds are tested at a single concentration, which is 10^-5 M for most compounds. The reported endpoint is percent growth (GI% or GIPRCNT), where numbers from 0 - 100% represent growth inhibition, and numbers from -100% - 0 represent cell death. For example, a value of 40 represents 60% growth inhibition. A value of 0 means no net growth occurred over the course of the experiment. A value of -40 indicates 40% of cells at the beginning of the experiment died by the end of the experiment. A value of -100 means all cells are dead at the end of the experiment.
NCI-60 Human Tumor Cell Lines Screen was performed using the standard one-dose NCI protocol, which is described in more detail at https://dtp.cancer.gov/discovery_development/nci-60/default.htm.
Compounds with GIPRCNT values below 10 were considered active. Activity score was based on GIPRCNT using the following formula: […]
Score is 0 for GIPRCNT values of 100 or above, 50 for GIPRCNT values of 0, and 100 for GIPRCNT values of -100.

Structure (SMILES) | growth
NC(N)=NC(N)=NCCCc1ccccc1 | 65.1% [100 µM]
COc1ccc(-c2c(-c3cc(OC)c(OC)c(OC)c3)noc2N)cc1 | 41.4%
c1ccc(Nc2nnc(-c3cc(-c4cccnc4)n(-c4ccccc4)n3)s2)cc1 | 99.1%
COc1cccc(/C=C2\COc3ccc(O)c(O)c3C2=O)c1OC | 19%
N#Cc1c(N)[nH]c(S)c1C#N | 100%
O=C(/C=C/c1cccnc1)/C=C/c1cccnc1 | 98.9%
CN(CC(=O)Nc1nc2ccccc2[nH]1)S(=O)(=O)c1ccc(Cl)cc1 | 69.4%
C[n+]1c2ccccc2c(Nc2ccc(N3CCCCC3)cc2)c2[nH]c3ccccc3c21 | -93.8% (active)
c1ccc(-c2nnc(Nc3nnc(-c4ccccc4)s3)s2)cc1 | 101%
O=C(/C(=C/c1ccc([N+](=O)[O-])cc1)c1ccccc1)c1ccccc1 | 88.9%
Cc1c(C)c(N2C(=O)C=CC2=O)c(C)c(C)c1N1C(=O)C=CC1=O | 91.6%
c1csc([C@@H]2C[C@@H]3Cc4ccc5ccccc5c4N2O3)c1 | 112%
Fc1ccc([C@@H]2CCNC[C@H]2COc2ccc3c(c2)OCO3)cc1 | 79%
O=C(c1nn(-c2ccc(Cl)cc2)cc1O)n1nc(C(F)(F)F)cc1-c1ccccc1 | 34.6%
Cc1c(C(N)=O)sc2c1c(=O)n(Cc1ccccc1)c1nnc(S(=O)(=O)CC(=O)Nc3ccc(Cl)cc3)n21 | -26.9% (active)
COc1cc(C(=O)/C=C/c2cccnc2Nc2ccccc2)cc(OC)c1OC | -74.2% (active)
O=C(c1ccccc1)c1ccccc1Cl | 105%
O=C1CC(=O)N(c2ccccc2)O1 | 92.3%
Clc1ccc2nc(Cl)c3ccccc3c2c1 | 58.3%
CC(c1ccccn1)C(C)(O)C(C)c1ccccn1 (stereo not given) | 101%

Structure (SMILES) | growth
CCN(CC)c1ccc(CN(CC(=O)c2ccc(Cl)c(Cl)c2)Cc2ccccc2)cc1 | 96.9%
CCCCCCCCCCCCCCCCN=C(CC(=O)O)C(=O)O | 106%
Nc1nc(SCc2ccccc2Cl)c(-c2ccccc2)c(SCc2ccccc2Cl)n1 | 87.9%
O=C(Nc1ccc(Cl)cc1Cl)Nc1ccc(-c2cccnc2)cc1N1CCC(CO)CC1 | 42%
COc1ccc2c(c1)nc(N)c1c3ccccc3cn21 | 85.6%
NS(=O)(=O)c1ccc(NC2=C(Cl)C(=O)c3ccccc3C2=O)cc1 | 102%
COc1ccc(C2CC(c3ccc(OC)c(OC)c3)=NN2C(=O)c2cc(OC)c(OC)c(OC)c2)cc1 (stereo not given) | 34.8%
O=[N+]([O-])c1ccc(N/N=C/c2c(O)ccc3ccccc23)nc1 | 45.6%
C=Cc1nn2c(CCC(=O)c3nc4ccccc4[nH]3)nnc2s1 | 97.9%
Cc1cc(C(C)(C)C)cc(C)c1CC1=NCCN1 | 109%
OC(Cc1cccnc1)c1ccccc1 (stereo not given) | 105%
CN(C)c1cccc2c(S(=O)(=O)N[C@H]3CC[C@H]4[C@@H]5CCc6cc(O)ccc6[C@H]5CC[C@]34C)cccc12 | 66.8%
O=C(Nc1ccccc1Cl)c1cnc2ccc(C3CCNCC3)cn12 | 58.3%
CC/C=C\C=C/C(=O)N/C=C/CC1Cc2cccc(O)c2C(=O)O1 (stereo not given) | 65.5%
CC[N+](CC)(CCOCCOCC[N+](CC)(CC)Cc1ccc([N+](=O)[O-])cc1)Cc1ccc([N+](=O)[O-])cc1 | 76.4%
COc1cc(OC)c2cc(C(=O)O)c(=O)oc2c1 | 103%
COc1ccc(COC(C)=O)cc1 | 101%
CC(C)c1nc(N(C)S(C)(=O)=O)nc(-c2ccc(F)cc2)c1/C=C/[C@@H](O)C[C@@H](O)CC(=O)O | 108%
O=C(NCCCO)c1cc(Cl)ccc1O | 36.3%
CCOC(=O)C1C(=O)OC2CCCCC21 (stereo not given) | 127%
